From the supplement of paper PMC6555819

system: PPARg DBDmut IVT, anti-PPARg (DBD mutation: PPARg1 K132A/R137A, NR concentration 270 nM); experiment: PBM binding z-score (relative to random genomic background probes); higher = stronger binding; sequences stand for … in GC…GCGATTGACAGCGTAGAATGAAGG
Procedure, shortened: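 Regression normalization was applied to scanned fluorescence from custom Agilent 4×180K protein-binding microarrays. Before scanning, arrays were incubated 1 h with ligand-free nuclear receptor dimers, and binding was detected with antibodies against each partner (one per run). Binding z-scores use the random background probes as reference.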

Row | Sequence | PBM binding z-score
1 | GGAACGAGGGCAAAGCTGATAGCATCTGTCGACG | -0.247
2 | CCTAGCAGGACAATCTGGGTCACTCAAGGCTTGA | -0.424
3 | CGAACGAGGGCATGAGTCGATAGCAAATGCCGAT | -0.876
4 | TAGCCTAGGTCATGCGGGCCAGTAAAGTGTCGGC | -0.0156
5 | CGTTACGGGTCACTGACAGGTTATAGCATTTGGA | 0.284
6 | AGAATCAGGTTACCAAAGATCAGGGAAACGCTTG | 1.06
7 | CCTACTGGGCCAAAAAGGTCATCGATGCCGATAA | 0.00778
8 | ATATGTACGTTAAGGGTCATTCAGGTTGGTTCGC | 3.29
9 | TCTCGGAGGATACGAAGGTCAGAGCTTTCCAGAG | -1.19
10 | TCATATAGGTAAAGGTGAAAGTGGAACGATATGA | 1.26
11 | CCTGCTAGGTCAATGGCCAGCTAAAGCAGCTCGC | -1.25
12 | TCGGACAGGTGAAGGTAACTCAGGTACGCAGTCG | -0.574
13 | TCATATAGGTAAAACGTGAAAGTCGGTGTGGTAA | 1.01
14 | GCAGACAGGTGAAACGCAGGTAACTCACGGTGGC | -0.094
15 | CGTCCAAGGTCAGAGAGGTCAGGGAATGCCGAGT | 0.231
16 | GCTCGGAGGACAAGCTCAGAGCTTTGTCCGTAGA | -0.738
17 | TGTAGTTGGTCACGGAGGTCACACACGACGGGTA | 0.805
18 | CAAACTAGGTCAAGAGGTCACAGTCCGCTTCCCG | 2.62
19 | CAAACTAGGTCAAGAGGTCGAAGTCCGCTTCCCG | 0.351
20 | GCCTACGGGTCAAAGGTTATAGCATGAATAGAAT | 0.485

Row | Sequence | PBM binding z-score
21 | TAGCCTAGGTCATGGGCCAGCATACCACGCGAAC | -0.0378
22 | CGAACTGGGTCATCCAGGACAGTGAATACATTGA | 4.27
23 | CCAGACAGGTGAAAGATAACTCAGTCTGGTACGC | -0.498
24 | CCTACTGGGCCATCAGGTCATTGTTATCAACGTT | 0.711
25 | CGAACTAGGACAAGGACAGTGAATCTCCGCACGC | 0.471
26 | CAGCCTAGGTCACGGCCAGTATAGGAGGAACGTT | -0.166
27 | TCATATAGGTAAATGCTAGGTGAAAGCCCGATCT | 0.941
28 | GCTCGGACGACAAGGTCAGAGCTTTGTCCGTAGA | -1.46
29 | CAAGCTAGGTCACGAAAGGTCAAAGTCGAATGAC | -0.0947
30 | TAGGCTAGGTCATGGGCCAGTATACCACGCGAAC | -0.653
31 | GCAGACAGGTGAAACGCAGGTAAATCAGGGTGGC | -1.02
32 | CCTTACGGGTCAAGGTTATTGCACGGGTGGTACG | -0.115
33 | ACTGACAGGTGATGAAGGTAACTCAGGCTATCAT | -0.0306
34 | CAAACTAGGTCATCGGAAGGTCAAAGTCCGCATG | 2.98
35 | CAAACTAGGTAACGAAAGGTCAAAGTCGAATGAC | 1.33
36 | TCTCGGAGGACCCGAAGGTCAGAGCTTTCCAGAG | -1.31
37 | AACACAGGGTCATCGTAGGCCAGAGTACGCACAG | 0.514
38 | AGAATGAGGTTATTAAGATCCGGGAATTGCGGTC | 0.352
39 | TCATATAGGTAAATGCTAGATGAAAGTCCGATCT | 1.42
40 | CCTGCTAGGTCATGGTAAGCTAATCTACAGTATG | 0.561
